Where “and” joins values, the source holds several entries; their conditions need not be identical. Equal values may be shown once. Compounds without any hit were thinned out: in the full panel of roughly 83,000, 20% have a hit.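 The test compound was applied at a single concentration to cells in 96-well plates for 48 hours, and percent growth was recorded.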 Unmarked numbers belong to inactive results. Calls of active or inactive are those of the source. The calls were made as follows: active = growth percent below 10; inactive = the rest.
Assays:
Assay in all cases: NCI-60 one-dose screen, 48 h (100 = growth as untreated, 0 = no growth, -100 = all killed)
Details in all cases: 10 µM unless noted
DU-145 prostate = system: DU-145 prostate
K-562 leukemia = system: K-562 leukemia
MALME-3M melanoma = system: MALME-3M melanoma
MDA-MB-231 breast = system: MDA-MB-231 breast
RXF 393 renal = system: RXF 393 renal
SF-268 CNS = system: SF-268 CNS
SF-295 CNS = system: SF-295 CNS
SF-539 CNS = system: SF-539 CNS
UACC-257 melanoma = system: UACC-257 melanoma
M14 melanoma = system: M14 melanoma

| SMILES | growth (DU-145 prostate) | growth (K-562 leukemia) | growth (MALME-3M melanoma) | growth (MDA-MB-231 breast) | growth (RXF 393 renal) | growth (SF-268 CNS) | growth (SF-295 CNS) | growth (SF-539 CNS) | growth (UACC-257 melanoma) | growth (M14 melanoma) |
| --- | --- | --- | --- | --- | --- | --- | --- | --- | --- | --- |
| CN1CCc2c(sc3ncnc(N/N=C/c4cccc(Cl)c4Cl)c23)C1 | -5.42% (active) | -7.35% (active) | 87.5% | -43.4% (active) | 27.3% | 43.1% | -72.5% (active) | -91.8% (active) | 76.5% | 64.5% |
| O=C(Nc1ccc(Cl)c(C(F)(F)F)c1)N1CCN(c2cc(-c3cn(-c4ccccc4)nc3-c3cccc(O)c3)ccn2)CC1 | 22.5% | 14.8% | -31.4% (active) | -48.6% (active) | -35.4% (active) | 2.35% (active) | -37.2% (active) | 7.9% (active) | -16.6% (active) | -19.3% (active) |
| O=C(CSc1nc2sc3c(c2c(=O)n1-c1ccc(Cl)cc1)CCCC3)N/N=C/C=C/c1ccccc1 | 26.7% | 19.4% | -97% (active) | -69.4% (active) | -67.1% (active) | 55.1% | 12% | -35.2% (active) | 1.05% (active) | -65.9% (active) |
| COc1ccc(C2=Nc3c(N)nc(N)nc3NC(c3ccc(Oc4nc(Nc5ccc(F)cc5)nc(N(C)C)n4)c(OC)c3)C2)cc1 (stereo not given) | 68.8% | 29.5% | 83.1% | 43.3% | 12.1% | 61.6% | 85.7% | 71.9% | 70.5% | 93.4% |
| O=C1Nc2ccc(F)cc2/C1=C/C(=O)c1cc2ccccc2oc1=O | 111% | 33.9% | 71.2% | 91.8% | 83.4% | 106% | 108% | 105% | 96.3% | 89.1% |
| O=C(NC(=S)N1CCN(c2ncnc3c2cnn3-c2ccccc2)CC1)c1ccc(F)cc1 | 86.4% | 51.3% | 78.1% | 84.2% | 77% | 80.2% | 69.3% | 73.8% | 89% | 86.8% |
| CCOC(=O)/C(F)=C/C1CC1C(c1ccccc1)c1ccccc1 (stereo not given) | 106% | 70.4% | 81.2% | 88.4% | 77.2% | 99.1% | 88.7% | 96.5% | 105% | 91.7% |
| O=C1c2cccc3c(N4CCN(c5ccccc5)CC4)ccc(c23)C(=O)N1c1cccc(-c2nn(-c3ccccc3)cc2-c2nc3ccccc3s2)c1 | 108% | 91.1% | 88.8% | 95.1% | 106% | 101% | 103% | 95.1% | 113% | 104% |
| O=c1[nH]c2ccccc2cc1CSc1ccccc1Nc1nccc(-c2ccc3c(c2)OCO3)n1 | 85.1% | 87.6% | 80.2% | 85.4% | 81.5% | 63.2% | 75.3% | 63.9% | 94.4% | 89.3% |
| O=C1CCC(N2C(=O)c3cccc(NCCOCCOCCOCCC(=O)NCCCC(=O)NC(c4ccc5c(c4)OCO5)c4cc(Cl)c5cccnc5c4O)c3C2=O)C(=O)C1 (stereo not given) | 60% | 22.8% | 29.3% | 25.3% | 43.6% | 24.4% | 61.6% | 10.3% | 29.7% | 54.8% |
| Cc1[nH]nc2ccc3nc(-c4cn[nH]c4C(F)(F)F)c4c(c3c12)CCCC4 | 5.72% (active) | 14.9% | -24% (active) | -14.8% (active) | -79.6% (active) | 18% | -12.9% (active) | -67.2% (active) | 17.8% | 3.29% (active) |
| CN(C)c1nc(NCCNS(=O)(=O)c2ccc(C(=O)/C=C/c3ccc(C(F)(F)F)cc3)cc2)nc(N2CCOCC2)n1 | 3.39% (active) | -13.6% (active) | 56.5% | -59.1% (active) | -76.6% (active) | 50.5% | 7.03% (active) | -95.4% (active) | 37.9% | -87.5% (active) |
| Nc1nn2c(-c3cc4ccccc4oc3=O)ccnc2c1N=Nc1ccccc1 | 90.6% | 67.2% | 81.9% | -34.8% (active) | 2.06% (active) | 61.8% | 72.3% | -62.4% (active) | 109% | 92.1% |
| C[C@@H]1CN(c2ccc3ncc(C#Cc4cncc(C(=O)Nc5ccc(CN6CCN(C)CC6)c(C(F)(F)F)c5)c4)n3n2)C[C@@H](C)O1 | -85.7% (active) | -28.1% (active) | -97.5% (active) | -93.1% (active) | -96.1% (active) | -56.2% (active) | -100% (active) | -100% (active) | -86.6% (active) | -94% (active) |
| c1ccc(CSc2nnc(-c3ccc4nc(-c5ccccc5)[nH]c4c3)o2)cc1 | 21.4% | 33.5% | 7.77% (active) | -12.8% (active) | -22.1% (active) | 8.24% (active) | 17.1% | -39.9% (active) | 57.6% | 41.5% |
| CC(=O)c1ccc2c(N)c(C(=O)Nc3ccc(C(F)(F)F)cc3)sc2n1 | 82.2% | 20% | 26.4% | 68.3% | 85.8% | 85.2% | 38.1% | 71.1% | 59.5% | 58.3% |
| Oc1cncc(-c2ccc3ncnc(N4CCc5cc(F)c(Cl)cc54)c3c2)c1 | 49% | 65% | 70.8% | 46.5% | 46.4% | 45.1% | 57.6% | 56% | 90.9% | 78% |
| CC[C@]12C=CCN3CC[C@@]4(c5ccc(OC)cc5N(C)[C@H]4[C@@](O)(C(=O)OC)[C@@H]1OC(=O)CCCC[P+](c1ccc(F)cc1)(c1ccc(F)cc1)c1ccc(F)cc1)[C@@H]32 | 36.4% | 17.1% | -55.9% (active) | 2.85% (active) | -9.93% (active) | 28.1% | 78.5% | 16% | -50.7% (active) | 19.7% |
| N#CC1=C(c2ccco2)Nc2c(c(-c3ccccc3)nn2-c2ccccc2)C12C(=O)Nc1ccc(Cl)cc12 (stereo not given) | 42.3% | 9.86% (active) | 22.3% | -4.25% (active) | 57.9% | 11% | 6.91% (active) | -30.3% (active) | 56.4% | 22.4% |
| CS(=O)(=O)Nc1cccc(-n2c(COc3ccc(OC(F)(F)F)cc3)nc3ccccc32)c1 | 105% and 121% | 82.2% and 107% | 89.6% and 102% | 92.4% and 110% | 85.8% and 110% | 90% and 113% | 92.7% and 100% | 81.1% and 105% | 106% and 109% | 114% and 107% |
| CS(=O)(=O)Nc1cncc(-c2ccc3ncnc(NCc4ccccc4)c3c2)c1 | 55.2% | 33.6% | 27.8% | 40% | 35.6% | 31.7% | 42.8% | 23.9% | 74.5% | 49% |
| CCc1ccc(SC2c3cc(OC)ccc3Oc3nc(N)c(C#N)c(N)c32)cc1 (stereo not given) | 3.29% (active) | 0.578% (active) | -55.2% (active) | -41.4% (active) | -61.8% (active) | -4.75% (active) | -58.8% (active) | -62.1% (active) | -9.43% (active) | -14.1% (active) |
| CCCCCCCCc1ccc(C(=O)Nc2cccc(O)c2)cc1 | 80.1% | 22.6% | 77.1% | 78.9% | 86.6% | 93.1% | 75% | 79.7% | 79.3% | 76.4% |
| CCOC(=O)/C(F)=C/C1CC1CCc1ccc(OCC)cc1 (stereo not given) | 50.5% | 98.3% | 89.9% | 97.4% | 96.2% | 90.5% | 91.1% | 93% | 105% | 105% |
| Cn1cc(-c2cc(N)n3nc(-c4c[nH]c5ccccc45)cc3n2)c2cc(Br)ccc21 | -70% (active) | 7.7% (active) | -76.9% (active) | -89.3% (active) | -80.6% (active) | -39.8% (active) | -93.6% (active) | -93.7% (active) | -79.8% (active) | -65.7% (active) |

— PubChem BioAssay (NCI)
